PubChem BioAssay (NCATS)
Values joined by “and” are separate entries in the source; they are usually repeats but may differ in a detail not shown here. Equal entries are not always repeated. Inconclusive results are not listed. Active and inactive are the calls of the source. Unless noted, the call rests on the fitted dose curve; in most records, active means well fitted curve in the direction sought with a large enough effect; inconclusive means small, poorly fitted or top-dose-only effect, or another doubt; inactive means no such curve, though single readings can be large; an effect the other way counts as inactive or inconclusive.

Columns and labels:
[1] = Cellular Toxicity (caspase-3) HepG2 (AID 654);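 further: cells exposed to compound for 16 hours before reading; 0% = DMSO alone and 100% = caspase signal from 100 µM tamoxifen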
In short: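 HepG2 cells (1500/well) were treated 16 h at 37 °C in complete medium, then caspase 3/7 activity was read by Caspase-Glo luminescence. Data were normalized to DMSO and 100 uM tamoxifen; AC50 came from Hill-equation fits of qHTS concentration-response.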

[2] = Cellular Toxicity (caspase-3) HUV-EC-C (AID 656);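 further: 0% = DMSO basal and 100% = 100 µM tamoxifen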
In short: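 HUV-EC-C cells (1000/well) in complete medium, compound-treated 16 h at 37 °C; caspase-3/7 activity read by Caspase-Glo 3/7 luminescence. Normalized to DMSO (basal) and 100 uM tamoxifen (100%); AC50 from Hill-equation concentration-response fits.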

[3] = Cellular Toxicity (caspase-3) SHSY5Y (AID 657)
In short: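 SH-SY5Y human neuroblastoma cells, 1500/well, exposed to compound for 16 hours at 37 °C in complete medium. Caspase-3/7 activity read by Caspase-Glo luminescence after 1 hr at room temperature, normalized to DMSO and 10 uM staurosporine; AC50 from Hill fit.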

[4] = Cellular Toxicity (caspase-3) BJ (AID 658);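 further: 0% = DMSO basal and 100% = 10 µM staurosporine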
In short: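 Luminescent aminoluciferin-substrate cleavage reports caspase 3/7 activity in normal human BJ fibroblasts after 16 hr compound exposure at 37 °C. Normalized to DMSO (basal) and 10 uM staurosporine (100%); AC50 from Hill fit of concentration-response.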

[5] = Cellular Toxicity (caspase-3) MRC-5 (AID 659);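 further: 0% = DMSO basal and 100% = 10 µM staurosporine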
In short: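 Luminescence from caspase-cleaved aminoluciferin substrate (Caspase-Glo 3/7, 1 hr RT) reports caspase 3/7 activity in MRC-5 lung fibroblasts after 16 hr compound exposure. Normalized to DMSO basal and 10 uM staurosporine as 100%; AC50 from Hill fits.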

[6] = Cellular Toxicity (caspase-3) Mesangial (AID 660);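 further: cells exposed to compound for 16 h before the caspase read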
In short: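 Human renal glomerular mesangial cells, 1000/well, 5 h at 37 C before 16 h compound treatment. Caspase-Glo 3/7 luminescence after 20 min; normalized to DMSO and 100 uM tamoxifen, AC50 from Hill fit.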

[7] = Cellular Toxicity (caspase-3) SK-N-SH (AID 661);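 further: 0% = DMSO basal and 100% = 10 µM staurosporine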
In short: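 Human SK-N-SH neuroblastoma cells, 1500/well, were exposed to compounds for 16 hours at 37 °C. Caspase-Glo 3/7 luminescence was normalized to DMSO (basal) and 10 uM staurosporine (100%), and AC50 came from a Hill fit.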

[8] = Cellular Toxicity (caspase-3) H-4-II-E (AID 663);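 further: cells exposed to compound for 16 hr before readout; 0% = DMSO basal and 100% = 100 µM tamoxifen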
In short: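 Luminescence from caspase-cleaved aminoluciferin substrate, read 20 min after reagent addition, reports caspase 3/7 activation in rat H-4-II-E cells after 16 hr compound exposure. Normalized to DMSO (basal) and 100 uM tamoxifen (100%); AC50 from Hill fits.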

[9] = Cellular Toxicity (caspase-3) N2a (AID 665);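 further: compound exposure lasted 16 h at 37 °C before readout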
In short: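 Mouse N2a neuroblastoma cells, 1500 per well, treated 16 h at 37 °C in complete medium; caspase-3/7 activity by Caspase-Glo luminescence after 1 h. Normalized to DMSO and 10 uM staurosporine; AC50 from Hill fits.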

[10] = Cellular Toxicity (caspase-3) NIH 3T3 (AID 666);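 further: 0% = DMSO basal and 100% = 100 µM tamoxifen stimulation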
In short: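 Mouse NIH 3T3 fibroblasts (1000/well) treated 16 h at 37 C; caspase-3/7 activity measured by Caspase-Glo 3/7 luminescence after 20 min. Normalized to DMSO and 100 uM tamoxifen; AC50 from Hill fits.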

[11] = Cellular Toxicity (caspase-3) Renal Proximal Tubule (AID 667);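 further: cells exposed to compound for 16 hours at 37 °C before detection; 0% = DMSO basal and 100% = 10 µM staurosporine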
In short: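 Freshly isolated primary rat kidney proximal tubule cells, 1000/well, treated 16 hr at 37 °C, then Caspase-Glo 3/7 luminescence after 1 hr. Normalized to DMSO and 10 uM staurosporine; AC50 from Hill fit.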

[12] = Cell Viability - LYMP2-001 (AID 921);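 further: series mostly up to about 92 µM; cells exposed to compound for 24 h at 37 °C; 0% = DMSO only and full inhibition = tetraoctylammonium bromide control wells; nearly all actives have a fitted effect of over 70% in size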
In short: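 Human lymphoblastoid LYMP2-001 cells, 2500 per well, in complete medium, treated 24 h at 37 C. Viability from cellular ATP by CellTiter-Glo luminescence; AC50 from Hill-equation fits of qHTS concentration-response.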

[13] = MultiTox-Fluor Cytotoxicity Assay - LYMP1-001 - Dead Cells (AID 946);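 further: 0% = DMSO and 100% = tetraoctylammonium bromide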
In short: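 LYMP1-001 lymphoblastoid cells (2500/well) treated 16 h at 37 C. Dead-cell protease cleavage of bis-AAF-R110 read at Ex/Em 485/520. Normalized to DMSO and 15 uM tetraoctylammonium bromide; AC50 from Hill fits.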

[14] = MultiTox-Fluor Cytotoxicity Assay - LYMP1-001 - Live Cells (AID 947);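 further: 0% = DMSO only and full inhibition = tetraoctylammonium bromide control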
[15] = qHTS assay for small molecule activators of the nuclear factor-kappa B (NF-kB) signaling pathway (AID 651749; active means well fitted activation curve with a large enough effect in the signal ratio; the % refers to the signal ratio; further: series mostly up to about 77 µM; % of control where 0% means no effect); conditions: NF-kB-bla ME-180 cells, beta-lactamase FRET ratio, 16 h; activation: hits give high values
In short: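 Screening used 2,000 ME-180 reporter cells per well exposed to pinned compound (23 nL) or DMSO; after 16 hr at 37C, beta-lactamase expression under NF-kB control was assessed through FRET.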

[16] = target: Tumor necrosis factor (Homo sapiens) (UniProt P01375); assay: qHTS assay to identify small molecules that stimulate Tumor Necrosis Factor-alpha (TNF-alpha) secretion (AID 651757; active means well fitted curve in the direction sought with a large enough effect in the signal ratio; the % refers to the signal ratio; further: 0% is about no effect)
Sequence of Tumor necrosis factor (Homo sapiens) (P01375 whole entry, looked up): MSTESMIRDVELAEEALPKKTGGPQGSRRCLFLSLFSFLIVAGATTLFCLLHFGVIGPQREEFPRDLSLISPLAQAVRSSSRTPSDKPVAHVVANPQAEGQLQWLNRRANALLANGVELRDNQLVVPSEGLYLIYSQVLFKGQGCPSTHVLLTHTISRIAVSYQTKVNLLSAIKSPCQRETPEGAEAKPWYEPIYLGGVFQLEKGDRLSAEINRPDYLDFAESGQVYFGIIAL
In short: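 THP-1 cells (3000/well) exposed to compounds 17 hrs at 37 C. Secreted TNF-alpha detected by HTRF with cryptate- and XL665-labeled anti-TNF-alpha antibodies after 3 hr at room temperature.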

[17] = qHTS assay for small molecule agonists of the antioxidant response element (ARE) signaling pathway measured by Nrf2-dependant transcriptional activity (AID 720636; active means well fitted curve in the direction sought with a large enough effect in the repeat runs; an effect the other way counts as inactive or inconclusive; further: potency means the concentration at half of the fitted maximal effect)
In short: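 Attachment 6 hr at 37 C, then compound versus DMSO vehicle for 16 hr in ARE-luc HepG2 cells (1% dialyzed FBS); luminescence recorded 30 min after ONE-Glo addition at room temperature.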

[18] = qHTS assay for small molecule antagonists of the retinoid-related orphan receptor gamma (ROR-gamma) signaling pathway - cell viability counter screen (AID 720652; active means well fitted curve in the direction sought with a large enough effect in the repeat runs; an effect the other way counts as inactive or inconclusive;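 further: CHO reporter cells with doxycycline-induced ROR-gamma expression; series mostly up to about 92 µM; compound exposure lasted 16 hr before ATP read; on the % scale 0 is the no-effect control and ±100 the full control effect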)
In short: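 CHO cells carrying TET-inducible ROR and RORE-luciferase reporter, plated 5 hr, then dosed with compound plus doxycycline. After 16 hr at 37 C, viability read as intracellular ATP by CellTiter-Glo luminescence.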

[19] = target: Nuclear receptor subfamily 1 group I member 2 (Rattus norvegicus) (UniProt Q9R1A7); assay: qHTS assay for small molecule activators of the rat pregnane X receptor (rPXR) signaling pathway (AID 651751; call rule not given here; further: 0% is about no effect); conditions: rPXR reporter cells, luciferase (One-Glo), 24 h
Sequence of Nuclear receptor subfamily 1 group I member 2 (Rattus norvegicus) (Q9R1A7 whole entry, looked up): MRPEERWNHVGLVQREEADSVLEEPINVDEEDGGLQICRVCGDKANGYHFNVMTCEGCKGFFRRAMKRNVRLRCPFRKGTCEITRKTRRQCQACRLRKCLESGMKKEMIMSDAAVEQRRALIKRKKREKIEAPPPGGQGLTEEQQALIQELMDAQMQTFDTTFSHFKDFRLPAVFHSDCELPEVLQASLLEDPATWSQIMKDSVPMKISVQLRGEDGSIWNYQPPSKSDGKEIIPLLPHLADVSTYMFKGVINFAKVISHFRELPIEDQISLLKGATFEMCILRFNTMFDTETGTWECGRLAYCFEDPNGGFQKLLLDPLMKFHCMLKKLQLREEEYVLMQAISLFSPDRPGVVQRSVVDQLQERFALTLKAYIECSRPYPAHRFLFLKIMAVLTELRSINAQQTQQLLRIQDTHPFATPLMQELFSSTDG

[20] = qHTS assay for small molecule activators of the human pregnane X receptor (PXR) signaling pathway (AID 720659; call rule not given here; further: 0% is about no effect)

CC(C)(c1ccc(OCC2CO2)cc1)c1ccc(OCC2CO2)cc1 (stereo not given)
active: Potency [17] 66.8 µM
inactive: outcome [1] | outcome [2] | outcome [3] | outcome [4] | outcome [5] | outcome [6] | outcome [7] | outcome [8] | outcome [9] | outcome [10] | outcome [11] | outcome [12] | Potency [13] | outcome [14] | activation [15] -1.34% and -1.67% | outcome [16] | outcome [18] | max response [19] -1.73% and 0.566% | outcome [20]
